Sampled rows, rich in hits. Any-hit rate of the full collection: about 2.5%.
Rce1 inhib: inhibitors of yeast Ras-converting enzyme; 0.27% of 290,000 active; Q03530; calls only; yeast membranes, quenched prenylated peptide cleavage fluorescence;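 active means fall in fluorescence gain of 50% or more versus controls, with final raw signal at or below 3038400; inconclusive means same 50% fall but final raw signal above 3038400; inactive means fall in fluorescence gain under 50%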
Target sequence (Q03530 whole entry, looked up): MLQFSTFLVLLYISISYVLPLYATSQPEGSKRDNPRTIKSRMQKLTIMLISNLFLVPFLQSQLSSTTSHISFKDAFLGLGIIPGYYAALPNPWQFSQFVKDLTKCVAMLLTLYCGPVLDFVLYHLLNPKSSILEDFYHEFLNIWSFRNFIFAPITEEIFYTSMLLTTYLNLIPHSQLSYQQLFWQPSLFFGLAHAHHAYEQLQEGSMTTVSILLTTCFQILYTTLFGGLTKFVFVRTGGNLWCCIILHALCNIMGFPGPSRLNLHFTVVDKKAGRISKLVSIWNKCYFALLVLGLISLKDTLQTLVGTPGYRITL
MEKK2 mut-MEK5: signal of MEK5 binding to mutant human MEKK2 PB1 domain. bead flow cytometry, Alexa488-MEK5 binding to MEKK2 mutant. percent response, % at 10 µM. 0.35% of 290,000 active. AID 1530; in the data active means percent response above about 24%, passing the limit was not always enough
MEKK3 PB1 HTS: modulators (inhibitors or enhancers) of MEK5 binding to human MEKK3 PB1 domain; Q99759; binding response (% of control), % at 10 µM; bead-based flow cytometry, Alexa488-MEK5 binding to MEKK3; actives lie on both sides; 0 = blocked by unlabeled MEK5, 100 = vehicle; 1.4% of 290,000 active;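 active means binding response more than 3 SD above or below the average of its plate-row segment, actives on both sides; inconclusive means wells at one plate position flagged as instrument error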;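 further: Alexa488 bead fluorescence after subtracting the streptavidin-only scavenger bead signal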
MEKK2wt PB1 HTS: raises or lowers MEK5 binding to wildtype human MEKK2 PB1 domain | Q9Y2U5 | bead flow cytometry, Alexa488-MEK5 binding to MEKK2 WT; actives lie on both sides | binding response (% of control), % at 10 µM | 1.1% of 290,000 active | AID 1531; in the data active means binding response below about 67% or above about 130%; inconclusive means no clear call, values can overlap the other calls; inactive means in between
UBC13 inh: blocks human UBC13 polyubiquitin chain formation; inhibition, % at 20 µM; TR-FRET; 0.47% of 330,000 active; in the data active means inhibition above about 45%, passing the limit was not always enough; inconclusive means no clear call, values can overlap the other calls
Target sequence (P61088 whole entry, looked up): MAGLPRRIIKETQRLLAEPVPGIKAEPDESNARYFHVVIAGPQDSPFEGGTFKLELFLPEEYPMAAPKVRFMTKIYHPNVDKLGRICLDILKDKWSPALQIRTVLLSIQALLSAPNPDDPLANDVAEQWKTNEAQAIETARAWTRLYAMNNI
Large screens that a line does not name were inactive; [ ] = dose if it differs, or a comment.

CC1=C(C(=O)O)N2C(=O)C(NC(=O)c3nn(C)cc3[N+](=O)[O-])C2SC1 (configuration not stated)	MEKK2 mut-MEK5 139.0, MEKK3 PB1 HTS inconclusive, MEKK2wt PB1 HTS inconclusive
C=C1CCC[C@]2(C)C[C@H]3OC(=O)C(CN[C@@H](C)c4ccccc4)[C@H]3CC12 (some centres not stated)	none (no result: UBC13 inh)
Cc1ccc(N(C)S(=O)(=O)c2cccc(C(=O)N(C)Cc3cnn(-c4ccccc4)c3)c2)cc1	none (no result: Rce1 inhib, MEKK2 mut-MEK5, MEKK3 PB1 HTS, MEKK2wt PB1 HTS)
Cc1ccc(-c2csc3ncnc(SCc4ccc(C(=O)O)cc4)c23)cc1	none
CCN(C(=O)COC(=O)c1cc(-c2cccs2)nc2ccccc12)C1CCS(=O)(=O)C1 (configuration not stated)	Rce1 inhib active
CS(=O)(=O)Nc1cccc(C2=NN(S(=O)(=O)c3ccc(F)cc3)C(c3cccs3)C2)c1 (configuration not stated)	MEKK2wt PB1 HTS 7.0
C=CCn1c(=O)c2c(nc(-c3ccc(S(=O)(=O)O)cc3)n2C)n(C)c1=O	Rce1 inhib active
CCc1nc2nc(C)c(NS(=O)(=O)c3ccc(C)c(C)c3)c(=O)n2[nH]1	none (no result: Rce1 inhib)
COc1cc(OC)cc(-c2ncc3ccccn23)c1	Rce1 inhib active
CCN1CCN(C(=O)C23CCC(C)(C(=O)C2Br)C3(C)C)CC1 (configuration not stated)	none
NC(=O)C1(N2CCCCC2)CCN(S(=O)(=O)c2cc(Cl)sc2Cl)CC1	none
CCS(=O)(=O)Nc1cccc(C2=NN(S(=O)(=O)CC)C(c3cccs3)C2)c1 (configuration not stated)	MEKK2 mut-MEK5 32.0, MEKK3 PB1 HTS 17.0[inhibitor] (no result: MEKK2wt PB1 HTS)
CCNc1ccc(Br)cc(C(=O)/C=C/c2ccc(Cl)cc2)c1=O	none
CNC(=O)c1ccc(C)c(NC(=O)C2=C(C)OCCS2)c1	none
O=C(Nc1ccccc1N1CCOCC1)C1CCN(S(=O)(=O)c2ccc(F)cc2)CC1	Rce1 inhib active
CCOc1cc(S(=O)(=O)n2nc(C)cc2C)ccc1Br	none
CCCN1CCN(CCCNC(=S)Nc2ccc3nc(N4CCN(CC)CC4)cc(C)c3c2)CC1	none
Cc1c(C#N)c(N=CN(C)C)c(C(=O)c2ccccc2)n1-c1ccc(Br)cc1	none
CNS(=O)(=O)c1cn(CC(=O)NCc2ccc(N(C)C)cc2)cc1S(=O)(=O)NC	none
O=C(NNC1=NCCC1)C1CC1	none
CSc1nc(NCC(C)O)c2c3c(sc2n1)CN(C)CC3 (configuration not stated)	Rce1 inhib active
O=C(OCC(O)COC(=O)c1cccnc1)c1cccnc1	none
CC(C)CCn1c(=O)c2sccc2n2c(CCCC(=O)N3CCN(c4ccccn4)CC3)nnc12	none
CC(Cc1cccs1)NC(=O)Nc1ccc([N+](=O)[O-])cc1 (configuration not stated)	Rce1 inhib active
N/C(=N\OC(=O)CSc1ccccc1)c1ccccn1	none
COc1cc(-c2c(C#N)c(N)nc3c2c(C)nn3-c2ccc(C)c(C)c2)cc(OC)c1OC	Rce1 inhib active, UBC13 inh inconclusive
O=C(Nc1ccc2c(c1)CCC2)c1ccccc1Br	Rce1 inhib active
Cc1cc(NC(=S)N(Cc2ccc(Br)cc2)Cc2ccc(C(=O)O)cc2)ccc1Cl	none
CC(=O)OCCCNc1cc(Sc2ccc(C)cc2)c2nonc2c1[N+](=O)[O-]	MEKK3 PB1 HTS 130.0
CC(C)CNC(=O)COc1cccc(C(=O)NCc2ccccc2)c1	Rce1 inhib active
Cc1ccc(/C=N/NC(=O)C(=O)N/N=C/c2ccc(C)o2)o1	none
O=C(CSc1cc(Cl)ccc1Cl)Nc1ccc(N2CCOCC2)cc1	none (no result: Rce1 inhib, MEKK2 mut-MEK5, MEKK3 PB1 HTS, MEKK2wt PB1 HTS)
CCO[C@H]1OC(C(=O)Nc2ccccc2)=C[C@@H](c2csc3ccccc23)[C@@H]1CCCO	Rce1 inhib active
Cc1ccc(NC(=S)NCC2CCCO2)cc1 (configuration not stated)	none
COc1ccc(NC(=O)C2C(=O)NC3(C)CC2c2ccccc2O3)cc1 (configuration not stated)	none
Cc1ccc(-c2c[n+](CC(=O)Nc3ccccc3C)c3n2CCC3)cc1	none
COc1ccc(N2C(=O)CC(Sc3ncccc3C(=O)O)C2=O)cc1 (configuration not stated)	none
CCCN(CCC)c1ccc(/C=C/c2ccc3cc(OCC)ccc3n2)cc1	MEKK2 mut-MEK5 51.0 (no result: MEKK2wt PB1 HTS, UBC13 inh)
O=C(CN(CCO)c1ccccc1)Nc1ccc(Cl)c(S(=O)(=O)N2CCOCC2)c1	none
COc1ccc(/C=N/NC(=O)c2[nH]c3ccc(C)cc3c2-c2ccccc2)c(C(=O)O)c1OC	Rce1 inhib active (no result: UBC13 inh)
COc1ccc(/C=N/NC(=O)CN(Cc2ccccc2)S(=O)(=O)c2ccc3c(c2)OCCO3)cc1	none
CC1CN(S(=O)(=O)c2cccc(C(=O)NCc3ccccn3)c2)CC(C)O1 (configuration not stated)	none (no result: Rce1 inhib, MEKK2 mut-MEK5, MEKK3 PB1 HTS, MEKK2wt PB1 HTS)
COc1ccc(CN2CCOCCOCCOCCOCC2)cc1	MEKK2wt PB1 HTS -3.0
COc1ccccc1/C=C/C=N/NC(=O)CN1CCN(S(=O)(=O)c2ccc(C)cc2)CC1	Rce1 inhib active
CS(=O)(=O)Nc1cccc(C2=NN(S(C)(=O)=O)C(c3ccc4c(c3)OCO4)C2)c1 (configuration not stated)	MEKK2wt PB1 HTS 26.0
CC(OC(=O)CNC(=O)c1ccc2ccccc2c1)C(=O)NC1CCCCC1C (configuration not stated)	none
Cc1nn(-c2ccc(F)cc2)c2nc(N)c(C#N)c(-c3ccc(O)c(O)c3)c12	none
CCS(=O)(=O)Nc1ccc(C2=NN(S(=O)(=O)CC)C(c3cccs3)C2)cc1 (configuration not stated)	MEKK3 PB1 HTS 7.0[inhibitor] (no result: MEKK2wt PB1 HTS)
O=C(O)c1ccc2c(c1)C(=O)N(c1cccc(S(=O)(=O)Nc3cccc(C(F)(F)F)c3)c1)C2=O	none
COc1cc(/C=N/N(C)C)ccc1OC(=O)c1ccco1	none (no result: Rce1 inhib)
O=C(CCC(=O)Nc1ccccc1Cl)NN=C1CCCC1	none
Cc1cccc(/C(N)=N/OC(=O)CCc2ccccc2)c1	none (no result: Rce1 inhib)
O=C1CCN(Cc2ccccc2)CCN1[C@H](CSc1ccccc1)Cc1ccccc1	Rce1 inhib active
O=C(Cc1c[nH]c2ccccc12)NC1(C(=O)NC2CCCC2)CCCCC1	none
O=C1CN(C(=O)NCC(=O)N2CCCC2)c2ccccc2N1	Rce1 inhib active
CCCNC(=O)C(=O)NCc1ccccn1	none
CC1CN(C(=O)CCC(=O)NC2CCCCC2)c2ccccc2S1 (configuration not stated)	none
COC(=O)c1cn(C(=O)/C=C/c2ccc(OC)c(OC)c2)c2ccccc12	none
CCN(CC)CCCNc1nc(SC)nc2sc3c(c12)CCN(C)C3	MEKK2 mut-MEK5 30.0, MEKK2wt PB1 HTS 153.0 (no result: UBC13 inh)
Cc1ccccc1-n1nc2c(c1NC(=O)/C=C\c1ccc3c(c1)OCO3)CSC2	none
O=C(Nc1nc(-c2ccccn2)cs1)c1ccc([N+](=O)[O-])o1	Rce1 inhib active
CCN(CC)CCNC(=O)c1cc2c(=O)n(C)c3ccccc3c2n1C	UBC13 inh 47.6
CC(C)(C)CC(=O)Nc1ccc(S(=O)(=O)NC2=NCCCCC2)cc1	none (no result: Rce1 inhib, MEKK2 mut-MEK5, MEKK3 PB1 HTS, MEKK2wt PB1 HTS)
O=C(CCNC(=O)N1CC(=O)Nc2ccccc21)NCCc1cccc(F)c1	Rce1 inhib active
